Experimental findings from PubChem BioAssay (Tox21) are described below.

Test [1] can be described thus: qHTS assay to identify small molecule agonists of the androgen receptor (AR) signaling pathway in the presence of an antagonist - cell viability counter screen (AID 1259379; active means well fitted curve in the direction sought with a large enough effect in the repeat runs; an effect the other way counts as inactive or inconclusive; further: nearly all actives have a fitted effect of over 25% in size; further: potency means the concentration at half of the fitted maximal effect;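 on activity change, negative = cytotoxicity: MDA-kb2 human breast cancer cells carrying an MMTV luciferase reporter; series mostly up to about 92 µM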). Summed up:
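Cytotoxicity counter-screen run in the same wells as the nilutamide-challenged (3.0 µM final) AR agonist assay in MDA-kb2 cells. Compounds tested at 15 concentrations for 16 h, 37 °C without CO2; CellTiter-Fluor fluorescence read.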
For orientation: qHTS replaces the single test concentration by a dilution series.

A short description of test [2]: qHTS assay to identify small molecule agonists of the estrogen receptor beta (ER-beta) signaling pathway - cell viability counter screen (AID 1259380; active means well fitted curve in the direction sought with a large enough effect in the repeat runs; an effect the other way counts as inactive or inconclusive; further: nearly all actives have a fitted effect of over 30% in size; further: potency means the concentration at half of the fitted maximal effect). Summed up:
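Cell viability counter screen: CellTiter-Glo luminescence (30 min, room temperature) measured in the same wells as the beta-lactamase readout, after 16 hr compound exposure at 37C of ER-beta-bla HEK293T cells in 2% charcoal-stripped FBS medium.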

Test [3] concerns the target Androgen receptor (Homo sapiens) (UniProt P10275). The experiment in a line: qHTS assay to identify small molecule agonists of the androgen receptor (AR) signaling pathway in the presence of an antagonist (AID 1259381). Further: nearly all actives have a fitted effect of over 15% in size. In short, it runs like this: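 Agonist-mode confirmation run against 3.0 uM final nilutamide: compounds titrated at 15 concentrations onto MDA-kb2 MMTV-luciferase reporter cells. Luminescence measured with ONE-Glo following 16 hr incubation, 37C, 0% CO2.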

Test [4] in a line: qHTS assay to identify small molecule antagonists of the estrogen receptor beta (ER-beta) signaling pathway - cell viability counter screen (AID 1259382; active means well fitted curve in the direction sought with a large enough effect in the repeat runs; an effect the other way counts as inactive or inconclusive; further: nearly all actives have a fitted effect of over 55% in size; further: potency means the concentration at half of the fitted maximal effect;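 on activity change, negative = cytotoxicity: HEK293T cells carrying ER-beta-UAS-bla reporter stimulated with estradiol; series mostly up to about 92 µM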). Summed up: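 Cytotoxicity was measured in the same wells by CellTiter-Glo luminescence after 30 min at room temperature. Cells were ER-beta-bla HEK293T in charcoal-stripped serum, given compound together with 1 nM E2 and incubated 16 h at 37C.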

The target in test [5] is Estrogen receptor (Homo sapiens) (UniProt P03372). Put plainly: qHTS assay to identify small molecule agonists of the estrogen receptor alpha (ER-alpha) signaling pathway in the presence of an antagonist (AID 1259383). Further: top concentration of the series differs between compounds; nearly all actives have a fitted effect of over 15% in size. In short, it runs like this: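 Agonist-mode confirmation run in the presence of 10.0nM (final) ICI-182,780 antagonist. The reporter was ERE-driven luciferase in VM7Luc4E2 cells, grown in charcoal-stripped serum. Cells were exposed to 15-concentration compound series for 22hr, then ONE-Glo luminescence was read.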

The nature of test [6]: qHTS assay to identify small molecule agonists or antagonists of the thyroid stimulating hormone receptor (TSHR) signaling pathway - wild type cell line counter screen (AID 1259384). In short, it runs like this:
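Counter screen in untransfected Hek293: compounds (15-point titration, triplicate) plus phosphodiesterase inhibitor Ro20-1724 added after 18 h plating; 30 min RT. Intracellular cAMP via competitive d2/cryptate immunoassay, 1 h incubation.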

Test [7] has as its target Thyrotropin receptor (Homo sapiens) (UniProt P16473). Put plainly: qHTS assay to identify small molecule antagonists of the thyroid stimulating hormone receptor (TSHR) signaling pathway (AID 1259385). Further: nearly all actives have a fitted effect of over 20% in size. Further: potency means the concentration at half of the fitted maximal effect. In short, it runs like this:
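Antagonist mode: compound-treated TSHR-expressing HEK293 cells were stimulated with 1.5 ng/mL TSH (final) in presence of Ro20-1724 for 30 min at RT. HTRF cAMP detection after 1 h; each compound tested at 15 concentrations, triplicate.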

The nature of test [8]: qHTS assay to identify small molecule agonists of the estrogen receptor alpha (ER-alpha) signaling pathway in the presence of an antagonist - cell viability counter screen (AID 1259386; active means well fitted curve in the direction sought with a large enough effect in the repeat runs; an effect the other way counts as inactive or inconclusive; further: nearly all actives have a fitted effect of over 30% in size; further: potency means the concentration at half of the fitted maximal effect; on activity change, negative = cytotoxicity: series mostly up to about 92 µM). In short, it runs like this: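 Compounds tested at 15 concentrations for 22 h at 37C alongside 10.0nM (final) ICI-182,780 antagonist, in VM7Luc4E2 cells grown in phenol red-free, charcoal-stripped medium. Viability read by CellTiter-Fluor fluorescence after 1 h reagent incubation.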

The target in test [9] is Progesterone receptor (Homo sapiens) (UniProt P06401). Put plainly: qHTS assay to identify small molecule agonists of the progesterone receptor (PR) signaling pathway (AID 1346784). Further: nearly all actives have a fitted effect of over 30% in size. Summed up:
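Using charcoal-stripped serum (2%) to limit endogenous steroids, PR-UAS-bla HEK 293T cells received compounds for 16 hr at 37C after 6 hr plating; beta-lactamase FRET fluorescence was recorded following 2 hr substrate loading at room temperature.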

Test [10] shares this target. Put plainly: qHTS assay to identify small molecule antagonists of the progesterone receptor (PR) signaling pathway (AID 1346795; active means well fitted inhibition curve with a large enough effect in the signal ratio in the repeat runs, not every such curve was filed as active; the % refers to the signal ratio). Summed up: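 Inhibition of R5020-induced (1 nM final) beta-lactamase reporter signal in PR-UAS-bla HEK293T cells was scored by FRET fluorescence after overnight (16 hr) compound treatment.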

Unmarked numbers belong to inactive results. Records with an inconclusive call do not appear. Calls of active or inactive are those of the source. Unless noted, the call rests on the fitted dose curve.
On the % scale 0 is the no-effect control and ±100 the full control effect.

Chain of Estrogen receptor (Homo sapiens) (P03372 whole entry, looked up): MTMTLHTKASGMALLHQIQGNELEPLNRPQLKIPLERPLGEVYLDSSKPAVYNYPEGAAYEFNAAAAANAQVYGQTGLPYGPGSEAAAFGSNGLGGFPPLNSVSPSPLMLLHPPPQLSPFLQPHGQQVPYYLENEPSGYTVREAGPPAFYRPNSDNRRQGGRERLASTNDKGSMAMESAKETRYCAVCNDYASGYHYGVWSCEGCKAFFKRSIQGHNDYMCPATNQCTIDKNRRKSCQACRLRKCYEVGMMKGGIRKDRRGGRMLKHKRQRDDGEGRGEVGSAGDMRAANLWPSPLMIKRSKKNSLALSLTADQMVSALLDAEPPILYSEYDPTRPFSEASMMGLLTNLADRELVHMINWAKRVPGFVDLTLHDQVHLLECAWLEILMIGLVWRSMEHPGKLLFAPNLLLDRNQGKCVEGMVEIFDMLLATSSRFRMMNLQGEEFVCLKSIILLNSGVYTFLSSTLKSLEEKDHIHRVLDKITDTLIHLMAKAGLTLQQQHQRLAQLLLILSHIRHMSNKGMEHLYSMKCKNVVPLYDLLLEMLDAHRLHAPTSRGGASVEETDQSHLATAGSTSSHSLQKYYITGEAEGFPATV
Chain of Thyrotropin receptor (Homo sapiens) (P16473 whole entry, looked up): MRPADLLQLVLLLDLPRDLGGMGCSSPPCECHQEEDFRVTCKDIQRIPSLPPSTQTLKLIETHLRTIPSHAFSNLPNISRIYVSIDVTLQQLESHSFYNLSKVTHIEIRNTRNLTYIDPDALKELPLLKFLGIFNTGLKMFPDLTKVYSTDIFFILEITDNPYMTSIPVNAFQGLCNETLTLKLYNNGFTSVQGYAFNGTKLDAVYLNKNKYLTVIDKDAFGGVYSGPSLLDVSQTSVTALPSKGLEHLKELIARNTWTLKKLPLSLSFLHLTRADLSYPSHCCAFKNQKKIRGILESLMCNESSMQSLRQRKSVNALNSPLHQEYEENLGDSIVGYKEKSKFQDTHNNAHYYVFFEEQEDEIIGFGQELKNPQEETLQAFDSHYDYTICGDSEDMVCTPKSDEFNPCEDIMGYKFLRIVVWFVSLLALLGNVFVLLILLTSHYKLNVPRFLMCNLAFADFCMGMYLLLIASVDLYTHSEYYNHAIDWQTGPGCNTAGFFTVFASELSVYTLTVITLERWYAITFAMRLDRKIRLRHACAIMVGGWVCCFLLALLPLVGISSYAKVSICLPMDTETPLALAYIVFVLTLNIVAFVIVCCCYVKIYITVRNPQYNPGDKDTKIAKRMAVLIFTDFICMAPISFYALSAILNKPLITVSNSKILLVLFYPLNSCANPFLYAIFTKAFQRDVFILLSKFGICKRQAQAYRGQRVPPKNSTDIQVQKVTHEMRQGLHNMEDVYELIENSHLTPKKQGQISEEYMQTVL
Chain of Androgen receptor (Homo sapiens) (P10275 whole entry, looked up): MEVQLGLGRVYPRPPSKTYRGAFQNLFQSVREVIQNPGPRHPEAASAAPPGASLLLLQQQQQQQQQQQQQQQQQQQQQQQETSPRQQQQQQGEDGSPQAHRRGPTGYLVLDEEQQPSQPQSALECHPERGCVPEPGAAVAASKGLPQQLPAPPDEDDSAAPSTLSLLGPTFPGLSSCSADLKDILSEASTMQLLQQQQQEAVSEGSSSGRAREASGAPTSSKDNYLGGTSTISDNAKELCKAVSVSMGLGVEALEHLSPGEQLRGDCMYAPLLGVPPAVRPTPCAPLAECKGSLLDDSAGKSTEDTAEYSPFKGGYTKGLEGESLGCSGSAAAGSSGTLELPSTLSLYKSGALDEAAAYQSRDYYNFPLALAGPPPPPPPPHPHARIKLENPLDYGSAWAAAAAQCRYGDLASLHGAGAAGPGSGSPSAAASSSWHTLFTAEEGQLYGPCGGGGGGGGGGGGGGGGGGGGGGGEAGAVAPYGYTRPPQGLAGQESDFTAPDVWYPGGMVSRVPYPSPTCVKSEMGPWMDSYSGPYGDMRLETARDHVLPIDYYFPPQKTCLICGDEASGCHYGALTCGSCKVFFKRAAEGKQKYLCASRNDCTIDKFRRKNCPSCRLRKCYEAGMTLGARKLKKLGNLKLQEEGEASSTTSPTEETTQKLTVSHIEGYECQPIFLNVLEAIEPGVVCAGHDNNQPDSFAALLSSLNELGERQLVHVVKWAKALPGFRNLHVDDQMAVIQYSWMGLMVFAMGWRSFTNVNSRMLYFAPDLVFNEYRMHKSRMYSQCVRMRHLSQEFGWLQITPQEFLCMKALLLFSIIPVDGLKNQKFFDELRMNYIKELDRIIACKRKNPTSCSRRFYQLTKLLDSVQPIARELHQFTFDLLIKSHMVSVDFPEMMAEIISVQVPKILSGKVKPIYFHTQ
Chain of Progesterone receptor (Homo sapiens) (P06401 whole entry, looked up): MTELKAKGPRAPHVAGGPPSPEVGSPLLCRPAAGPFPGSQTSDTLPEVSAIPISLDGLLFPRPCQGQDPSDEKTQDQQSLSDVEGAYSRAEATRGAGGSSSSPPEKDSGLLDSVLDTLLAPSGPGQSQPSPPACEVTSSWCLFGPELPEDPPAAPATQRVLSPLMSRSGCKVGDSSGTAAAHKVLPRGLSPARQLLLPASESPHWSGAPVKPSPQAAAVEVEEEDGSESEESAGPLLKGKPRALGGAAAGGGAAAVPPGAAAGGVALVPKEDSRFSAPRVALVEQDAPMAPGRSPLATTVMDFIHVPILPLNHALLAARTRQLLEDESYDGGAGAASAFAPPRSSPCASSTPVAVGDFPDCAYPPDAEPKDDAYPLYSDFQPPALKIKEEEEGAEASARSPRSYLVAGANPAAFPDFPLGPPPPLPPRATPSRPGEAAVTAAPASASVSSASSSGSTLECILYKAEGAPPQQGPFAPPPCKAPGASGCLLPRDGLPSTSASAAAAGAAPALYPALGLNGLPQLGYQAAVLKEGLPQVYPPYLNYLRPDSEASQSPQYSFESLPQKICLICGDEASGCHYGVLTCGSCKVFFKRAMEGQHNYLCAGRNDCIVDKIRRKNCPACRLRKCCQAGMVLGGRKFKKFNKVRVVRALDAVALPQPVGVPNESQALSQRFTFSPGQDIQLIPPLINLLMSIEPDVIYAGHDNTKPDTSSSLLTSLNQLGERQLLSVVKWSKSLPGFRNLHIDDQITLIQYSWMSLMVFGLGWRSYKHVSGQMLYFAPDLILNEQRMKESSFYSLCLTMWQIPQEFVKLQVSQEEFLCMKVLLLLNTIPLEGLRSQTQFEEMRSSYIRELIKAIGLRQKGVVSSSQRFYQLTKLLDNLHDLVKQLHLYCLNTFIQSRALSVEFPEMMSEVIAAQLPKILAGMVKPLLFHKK

As to `CN(C[C@@H](CC[N+]12CCC(C3CCCCC3)(CC1)CC2)c1ccc(Cl)c(Cl)c1)C(=O)c1cc(C(F)(F)F)cc(C(F)(F)F)c1`, the results for the Potency in test [1], in test [2] and in [4] were 68.6 µM (active), 30.6 µM (active) and 17.2 µM (active), respectively. In addition, the Potency result in [3], in [5], in test [6] and in test [7] was “inactive” in each case.

In the case of `CCc1c(C)cc(N)c(CC)c1N`, the Potency entry in test [1], in test [2], in test [3], in test [4], in test [5] and in test [6] was “inactive” throughout. Further, the Potency result in [8] and in [10] was “inactive” in each case. Further, the compound was called inactive in test [9].

As for `C/C=C/C(=O)C1=C(C)C=CCC1(C)C`, the Potency result in test [1], in [2], in [3], in test [4], in [5] and in [6] was “inactive” each time. For the same compound, the Potency entry in [7], in test [8] and in test [10] was “inactive” each time. In addition, the outcome in test [9] was inactive.

Consider `Oc1ccc2c(c1)CCC2`, for which the Potency entry in [1], in [2], in [3], in test [4], in test [5] and in test [8] was “inactive” in each case.

Turning to `O=C1c2ccccc2C(=O)c2c(Cl)cccc21`, the Potency result in test [1], in [3], in test [4], in test [5], in test [6] and in test [7] was “inactive” in each case. Also, the Potency entry in test [8] and in [10] was “inactive” each time. The Potency in test [2] is 32.4 µM (active). Moreover, in test [9], the call was inactive.

As for `CN1CCN(C)CC1`, the Potency result in test [1], in [2], in test [3], in test [4], in test [5] and in test [6] was “inactive” in each case. The Potency entry in test [7], in test [8] and in [10] was “inactive” in each case. The compound was called inactive in test [9].

With `CC1CCC(C(C)(C)O)CC1` (stereo unspecified), the Potency entry in test [1], in test [2], in test [3], in test [4] and in test [8] was “inactive” each time. The outcome in test [9] was inactive.

In the case of `Cc1cccc2c1ccc1ccccc12`, the Potency result in [1], in test [2], in test [3], in test [4], in test [5] and in test [8] was “inactive” each time. The outcome in [9] was inactive.

In the case of `Cc1ccc(C2OC[C@@H]3OC(c4ccc(C)cc4)O[C@H]([C@H](O)CO)[C@@H]3O2)cc1` (stereo partly specified), the Potency entry in test [1], in [2], in test [3], in test [4], in [5] and in test [6] was “inactive” throughout. Moreover, the Potency result in [7], in test [8] and in test [10] was “inactive” throughout. Besides, the compound was called inactive in test [9].

On to `O=C1OC2(c3ccccc31)c1ccc(O)c(Br)c1Oc1c2ccc(O)c1Br`, for which the Potency in test [1] was 61.1 µM (active); in test [7], 48.6 µM (active); in test [8], 30.6 µM (active). The Potency result in test [2], in test [3] and in test [4] was “inactive” in each case.

On to `Cc1ccc2sc3cccc(C)c3c2c1`, for which the Potency entry in test [1], in test [2], in [3], in test [4], in test [5] and in test [6] was “inactive” in each case. Besides, the Potency entry in test [7] and in [8] was “inactive” in each case. In addition, the compound was classed as inactive in test [9].

With `Cn1c(=O)[nH]c2ncn(C)c2c1=O`, the Potency entry in [1], in test [2], in test [3], in [4], in test [5] and in [6] was “inactive” in each case. Also, the Potency result in test [7], in [8] and in [10] was “inactive” each time. The compound was classed as inactive in test [9].

Regarding `O=C(O)C[C@H](O)C[C@H](O)/C=C/c1c(C2CC2)nc2ccccc2c1-c1ccc(F)cc1`, the activity change, negative = cytotoxicity in test [1] was 0.182% [at 19 µM]; in [8], 8.43% [at 19 µM]. Also, in [2], the Potency is 3.26 µM (active). The results for the activation in test [3], in test [5] and in test [9] were -0.267% [at 19 µM], -0.342% [at 19 µM] and -0.575% [at 19 µM], respectively. Besides, the cAMP activity change in test [6] was -3.96% [at 18.9 µM, hits give high values]. Also, the activity change, negative = inhibition in test [7] was 1.31% [at 19 µM].

Regarding `COC(=O)c1ccc([N+](=O)[O-])cc1`, the Potency entry in test [1], in [2], in [3], in [4], in test [6] and in test [7] was “inactive” each time. In test [8], the Potency entry was “inactive”.

On to `CCCCCCCCSCc1cc(C)c(O)c(CSCCCCCCCC)c1`, for which the Potency entry in test [1], in [2], in test [3], in [4], in test [5] and in [6] was “inactive” each time. Further, the Potency result in test [7] and in [8] was “inactive” in each case. Also, the compound was called inactive in test [9].

Consider `N#CCCOCCC#N`, for which the Potency result in test [1], in [2], in test [3], in [4], in test [5] and in [6] was “inactive” each time. Further, the Potency entry in test [7] and in test [8] was “inactive” in each case. Moreover, the call in test [9] was inactive.

On to `O=c1cc[nH]cc1`, for which the Potency entry in [1], in test [2], in [3], in test [4], in test [5] and in [6] was “inactive” throughout. In addition, the Potency result in test [7], in [8] and in [10] was “inactive” throughout. The outcome in [9] was inactive.

On to `CCCCCCCCc1ccc(Nc2ccc(CCCCCCCC)cc2)cc1`, for which the Potency result in test [1], in test [2], in [3], in [4], in [5] and in test [6] was “inactive” in each case. Moreover, the Potency entry in test [7], in test [8] and in [10] was “inactive” each time. Also, the compound was classed as inactive in [9].

`CCC1(C)C(=O)N(Cl)C(=O)N1Cl` (stereo unspecified): the Potency result in test [1], in [2], in test [3], in test [4], in test [5] and in test [6] was “inactive” each time. Besides, the Potency entry in [7], in test [8] and in test [10] was “inactive” in each case. The outcome in test [9] was inactive.

For `C=COCCCC`, the Potency result in test [1], in [2], in [3], in [4], in test [5] and in test [6] was “inactive” each time. Besides, the Potency result in test [7] and in [8] was “inactive” each time. In test [9], the outcome was inactive.

Take `C=CC(=O)OCCOC1C2CCC1C1CC=CC12` (stereo unspecified): the activity change, negative = cytotoxicity is -6.73% [at 19 µM] in test [1], -0.168% [at 19 µM] in [2], 2.85% [at 19 µM] in [4] and 0.411% [at 19 µM] in test [8]. The activation was 0.68% [at 19 µM] in test [3] and 0.428% [at 19 µM] in test [5]. Besides, in test [6], the cAMP activity change was -2.01% [at 18.9 µM, hits give high values]. In test [7], the activity change, negative = inhibition was 6.1% [at 19 µM].

For the compound `Cc1c[nH]c(=O)[nH]c1=O`, the Potency entry in [1], in test [2], in test [3], in test [4], in test [5] and in test [6] was “inactive” throughout. For the same compound, the Potency result in test [7], in test [8] and in test [10] was “inactive” each time. The outcome in [9] was inactive.

With `N#Cc1nc(Cl)c(Cl)c(Cl)c1Cl`, the Potency in test [1] is 24.3 µM (active); in [2] it was 15.4 µM (active); in [4] it was 30.6 µM (active). Besides, the Potency entry in test [3], in test [6] and in [7] was “inactive” each time.
